Assays:
Experiment in all cases: DAPPL (digital affinity profiling via proximity ligation, sequencing); 10 mM Tris-HCl pH 7.5, 50 mM NaCl, 1 mM DTT, 4% glycerol, room temperature, 30 min; GST-TFs on glutathione beads, 16-mer random dsDNA library, 0.1% formaldehyde crosslink after washing; high values mean tight binding
Conditions in all cases: protein: recombinant; tags: N-terminal GST; dsDNA, one strand shown
[1] = target: T1, FLI1 (Homo sapiens, UniProt Q01543 1-452)
T1 sequence: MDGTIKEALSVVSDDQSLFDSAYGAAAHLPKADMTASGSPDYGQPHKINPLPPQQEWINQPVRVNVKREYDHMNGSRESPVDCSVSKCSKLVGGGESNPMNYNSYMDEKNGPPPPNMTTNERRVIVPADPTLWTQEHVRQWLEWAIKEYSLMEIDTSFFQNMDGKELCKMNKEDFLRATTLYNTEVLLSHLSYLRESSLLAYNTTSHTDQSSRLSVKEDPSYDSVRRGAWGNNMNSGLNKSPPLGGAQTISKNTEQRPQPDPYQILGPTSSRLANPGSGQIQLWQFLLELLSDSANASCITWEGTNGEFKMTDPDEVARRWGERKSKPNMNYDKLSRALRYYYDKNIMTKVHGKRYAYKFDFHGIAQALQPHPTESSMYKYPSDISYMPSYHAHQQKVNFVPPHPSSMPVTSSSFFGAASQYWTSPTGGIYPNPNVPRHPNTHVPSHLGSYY
How it was run: (§1)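 After expression in yeast as GST fusions, human transcription factors were bound to glutathione beads, DNA-barcoded and mixed with a tag-only sample. The pools were incubated with 200 nmole of a 16-mer random double-stranded DNA library in Tris/NaCl/DTT/glycerol buffer (30 min, room temperature), washed and crosslinked with 0.1% formaldehyde. Proximity ligation with BsaI/T4 ligase ran for 1 h at 37 °C, before PCR amplification and sequencing on an Illumina NextSeq500. Binding signal is a hexamer's read frequency for a factor divided by its frequency for the tag-only sample.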

[2] = target: T2, ELK1 (Homo sapiens, UniProt P19419 1-428)
T2 sequence: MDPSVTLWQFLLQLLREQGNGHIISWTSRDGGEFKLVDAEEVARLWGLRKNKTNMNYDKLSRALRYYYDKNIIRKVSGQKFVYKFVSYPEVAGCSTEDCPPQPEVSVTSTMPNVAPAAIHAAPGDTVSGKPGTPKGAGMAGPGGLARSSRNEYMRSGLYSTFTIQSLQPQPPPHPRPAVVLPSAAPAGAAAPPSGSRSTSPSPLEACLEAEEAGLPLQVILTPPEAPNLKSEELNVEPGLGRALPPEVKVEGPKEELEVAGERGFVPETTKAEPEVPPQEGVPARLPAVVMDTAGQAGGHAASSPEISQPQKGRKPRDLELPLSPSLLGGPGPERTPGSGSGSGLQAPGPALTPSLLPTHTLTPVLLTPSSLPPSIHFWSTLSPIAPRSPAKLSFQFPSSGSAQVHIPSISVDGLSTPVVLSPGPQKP
How it was run: as §1

[3] = target: T3, GABPA (Homo sapiens, UniProt Q06546 1-454)
T3 sequence: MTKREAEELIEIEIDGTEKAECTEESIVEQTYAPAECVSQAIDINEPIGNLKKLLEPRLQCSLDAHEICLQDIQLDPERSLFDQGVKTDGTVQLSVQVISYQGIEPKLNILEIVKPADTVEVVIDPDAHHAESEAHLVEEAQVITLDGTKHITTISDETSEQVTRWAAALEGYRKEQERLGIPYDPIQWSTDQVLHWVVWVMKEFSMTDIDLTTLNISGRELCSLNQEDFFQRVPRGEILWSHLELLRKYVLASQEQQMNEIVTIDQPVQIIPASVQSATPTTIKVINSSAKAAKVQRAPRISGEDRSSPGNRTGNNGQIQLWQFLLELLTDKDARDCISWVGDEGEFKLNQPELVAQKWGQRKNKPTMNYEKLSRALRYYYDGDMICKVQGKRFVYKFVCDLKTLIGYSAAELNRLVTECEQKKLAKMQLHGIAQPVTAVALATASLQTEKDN
How it was run: as §1

[4] = target: T4, ERG (Homo sapiens, UniProt P11308 1-479)
T4 sequence: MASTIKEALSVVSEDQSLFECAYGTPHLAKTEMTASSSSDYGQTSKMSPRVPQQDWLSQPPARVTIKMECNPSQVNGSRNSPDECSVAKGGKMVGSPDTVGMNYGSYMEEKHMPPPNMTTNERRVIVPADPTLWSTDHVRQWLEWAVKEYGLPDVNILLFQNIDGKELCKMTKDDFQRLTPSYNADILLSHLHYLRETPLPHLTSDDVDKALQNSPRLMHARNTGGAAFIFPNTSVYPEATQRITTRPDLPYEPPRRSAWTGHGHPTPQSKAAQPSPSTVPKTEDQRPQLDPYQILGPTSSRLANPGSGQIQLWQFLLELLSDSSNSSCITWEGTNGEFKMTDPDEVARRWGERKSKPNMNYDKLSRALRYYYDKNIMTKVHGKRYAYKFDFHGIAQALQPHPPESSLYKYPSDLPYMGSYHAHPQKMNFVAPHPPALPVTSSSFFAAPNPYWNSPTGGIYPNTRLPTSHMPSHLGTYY
How it was run: as §1

[5] = target: ELF1 (Homo sapiens, UniProt P32519 1-619)
How it was run: as §1

[6] = target: T5, EHF (Homo sapiens, UniProt Q9NZC4 1-300)
T5 sequence: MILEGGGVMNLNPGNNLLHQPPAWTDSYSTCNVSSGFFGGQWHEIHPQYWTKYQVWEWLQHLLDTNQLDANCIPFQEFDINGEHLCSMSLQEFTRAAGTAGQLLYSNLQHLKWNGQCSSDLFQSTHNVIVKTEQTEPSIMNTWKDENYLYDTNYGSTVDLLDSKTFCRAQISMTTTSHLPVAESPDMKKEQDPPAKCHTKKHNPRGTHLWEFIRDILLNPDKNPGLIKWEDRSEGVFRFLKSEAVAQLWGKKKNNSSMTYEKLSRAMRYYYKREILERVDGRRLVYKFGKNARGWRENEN
How it was run: as §1

[7] = target: SPI1 (Homo sapiens, UniProt P17947 1-270)
How it was run: as §1

[8] = target: SPIB (Homo sapiens, UniProt Q01892 1-262)
How it was run: as §1

[9] = target: T6, ELK3 (Homo sapiens, UniProt P41970 1-407)
T6 sequence: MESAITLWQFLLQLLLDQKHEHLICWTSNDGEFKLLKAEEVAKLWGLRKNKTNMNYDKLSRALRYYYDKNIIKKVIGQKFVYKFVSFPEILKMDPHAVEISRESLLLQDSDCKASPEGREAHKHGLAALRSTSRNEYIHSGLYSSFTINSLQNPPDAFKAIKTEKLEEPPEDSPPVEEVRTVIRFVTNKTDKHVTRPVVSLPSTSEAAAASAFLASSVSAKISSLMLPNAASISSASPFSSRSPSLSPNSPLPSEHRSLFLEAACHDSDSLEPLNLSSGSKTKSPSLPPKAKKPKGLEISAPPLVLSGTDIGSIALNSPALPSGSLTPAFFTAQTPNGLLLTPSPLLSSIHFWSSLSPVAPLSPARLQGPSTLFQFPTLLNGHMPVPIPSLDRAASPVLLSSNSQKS
How it was run: as §1

[10] = target: T7, FEV (Homo sapiens, UniProt Q99581 1-238)
T7 sequence: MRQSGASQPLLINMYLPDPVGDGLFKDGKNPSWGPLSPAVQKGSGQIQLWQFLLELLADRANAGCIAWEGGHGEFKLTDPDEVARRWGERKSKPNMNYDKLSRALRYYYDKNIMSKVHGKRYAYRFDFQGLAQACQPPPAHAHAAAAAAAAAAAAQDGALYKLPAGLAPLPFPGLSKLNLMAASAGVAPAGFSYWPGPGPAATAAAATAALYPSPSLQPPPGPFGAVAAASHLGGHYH
How it was run: as §1

[11] = target: ETV5 (Homo sapiens, UniProt P41161 1-510)
How it was run: as §1

[12] = target: T8, SPIC (Homo sapiens, UniProt Q8N5J4 1-248)
T8 sequence: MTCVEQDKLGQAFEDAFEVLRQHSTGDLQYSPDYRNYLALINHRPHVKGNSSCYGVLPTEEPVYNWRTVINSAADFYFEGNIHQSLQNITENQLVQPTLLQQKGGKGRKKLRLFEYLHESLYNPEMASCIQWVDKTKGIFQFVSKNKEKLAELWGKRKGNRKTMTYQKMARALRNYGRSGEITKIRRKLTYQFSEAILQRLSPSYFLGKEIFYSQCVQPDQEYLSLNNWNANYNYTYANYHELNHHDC
How it was run: as §1

[13] = target: ELF4 (Homo sapiens, UniProt Q99607 1-663)
How it was run: as §1

[14] = target: T9, ELK4 (Homo sapiens, UniProt P28324-2 1-405)
T9 sequence: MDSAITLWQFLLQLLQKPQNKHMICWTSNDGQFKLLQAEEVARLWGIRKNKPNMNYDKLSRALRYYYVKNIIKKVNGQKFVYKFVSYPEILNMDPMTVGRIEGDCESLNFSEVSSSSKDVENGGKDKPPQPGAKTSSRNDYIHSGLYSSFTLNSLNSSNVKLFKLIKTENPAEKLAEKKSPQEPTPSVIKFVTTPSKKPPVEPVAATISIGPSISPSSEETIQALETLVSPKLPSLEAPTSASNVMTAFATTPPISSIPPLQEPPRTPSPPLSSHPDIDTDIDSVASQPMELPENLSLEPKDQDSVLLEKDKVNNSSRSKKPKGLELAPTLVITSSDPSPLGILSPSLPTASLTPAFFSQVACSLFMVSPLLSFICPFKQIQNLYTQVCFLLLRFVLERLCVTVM
How it was run: as §1

[15] = target: T10, ETV2 (Homo sapiens, UniProt O00321 1-342)
T10 sequence: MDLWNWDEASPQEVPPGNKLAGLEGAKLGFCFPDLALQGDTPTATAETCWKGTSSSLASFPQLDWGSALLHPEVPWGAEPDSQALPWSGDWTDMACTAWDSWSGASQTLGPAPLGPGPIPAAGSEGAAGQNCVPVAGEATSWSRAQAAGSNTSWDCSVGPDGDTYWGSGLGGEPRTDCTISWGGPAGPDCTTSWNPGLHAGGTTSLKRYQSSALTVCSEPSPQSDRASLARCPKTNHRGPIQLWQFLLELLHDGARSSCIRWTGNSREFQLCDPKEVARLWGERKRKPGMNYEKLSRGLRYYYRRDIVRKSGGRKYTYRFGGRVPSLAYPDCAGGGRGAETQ
How it was run: as §1

[16] = target: T11, ELF3 (Homo sapiens, UniProt P78545 1-371)
T11 sequence: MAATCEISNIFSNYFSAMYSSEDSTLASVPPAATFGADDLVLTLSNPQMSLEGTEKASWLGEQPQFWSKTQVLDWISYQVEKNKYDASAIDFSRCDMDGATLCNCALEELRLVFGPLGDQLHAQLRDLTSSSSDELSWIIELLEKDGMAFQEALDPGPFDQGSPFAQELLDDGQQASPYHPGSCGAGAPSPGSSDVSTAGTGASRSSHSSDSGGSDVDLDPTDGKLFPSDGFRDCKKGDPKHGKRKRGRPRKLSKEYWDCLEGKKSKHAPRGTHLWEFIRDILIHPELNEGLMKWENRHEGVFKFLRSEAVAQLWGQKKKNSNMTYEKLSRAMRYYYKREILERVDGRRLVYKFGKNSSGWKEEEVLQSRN
How it was run: as §1

[17] = target: ETV1 (Homo sapiens, UniProt P50549 1-477)
How it was run: as §1

Chain of SPIB (Q01892 whole entry): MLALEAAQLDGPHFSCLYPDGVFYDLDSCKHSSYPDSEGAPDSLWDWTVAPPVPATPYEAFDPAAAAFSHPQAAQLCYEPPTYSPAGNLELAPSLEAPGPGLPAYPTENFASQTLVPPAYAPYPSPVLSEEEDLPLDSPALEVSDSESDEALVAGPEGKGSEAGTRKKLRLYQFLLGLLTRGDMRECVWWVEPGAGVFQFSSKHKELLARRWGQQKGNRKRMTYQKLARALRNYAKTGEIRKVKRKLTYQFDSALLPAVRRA
Chain of ELF1 (P32519 whole entry): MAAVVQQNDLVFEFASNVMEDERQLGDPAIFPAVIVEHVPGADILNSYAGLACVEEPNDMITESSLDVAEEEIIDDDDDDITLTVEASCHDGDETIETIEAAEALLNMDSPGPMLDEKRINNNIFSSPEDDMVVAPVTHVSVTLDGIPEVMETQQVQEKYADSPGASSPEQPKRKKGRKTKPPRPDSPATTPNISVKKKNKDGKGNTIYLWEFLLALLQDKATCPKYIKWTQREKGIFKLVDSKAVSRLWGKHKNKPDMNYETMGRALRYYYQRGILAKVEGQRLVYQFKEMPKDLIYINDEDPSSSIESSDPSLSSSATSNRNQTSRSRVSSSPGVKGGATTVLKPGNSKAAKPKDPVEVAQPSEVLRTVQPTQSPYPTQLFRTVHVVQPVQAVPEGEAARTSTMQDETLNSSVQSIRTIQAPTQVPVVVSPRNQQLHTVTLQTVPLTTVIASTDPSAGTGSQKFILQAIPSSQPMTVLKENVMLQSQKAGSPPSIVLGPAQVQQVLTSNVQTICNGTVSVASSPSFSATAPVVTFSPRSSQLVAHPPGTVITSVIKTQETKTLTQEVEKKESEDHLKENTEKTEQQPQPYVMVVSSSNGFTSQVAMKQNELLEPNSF
Chain of ELF4 (Q99607 whole entry): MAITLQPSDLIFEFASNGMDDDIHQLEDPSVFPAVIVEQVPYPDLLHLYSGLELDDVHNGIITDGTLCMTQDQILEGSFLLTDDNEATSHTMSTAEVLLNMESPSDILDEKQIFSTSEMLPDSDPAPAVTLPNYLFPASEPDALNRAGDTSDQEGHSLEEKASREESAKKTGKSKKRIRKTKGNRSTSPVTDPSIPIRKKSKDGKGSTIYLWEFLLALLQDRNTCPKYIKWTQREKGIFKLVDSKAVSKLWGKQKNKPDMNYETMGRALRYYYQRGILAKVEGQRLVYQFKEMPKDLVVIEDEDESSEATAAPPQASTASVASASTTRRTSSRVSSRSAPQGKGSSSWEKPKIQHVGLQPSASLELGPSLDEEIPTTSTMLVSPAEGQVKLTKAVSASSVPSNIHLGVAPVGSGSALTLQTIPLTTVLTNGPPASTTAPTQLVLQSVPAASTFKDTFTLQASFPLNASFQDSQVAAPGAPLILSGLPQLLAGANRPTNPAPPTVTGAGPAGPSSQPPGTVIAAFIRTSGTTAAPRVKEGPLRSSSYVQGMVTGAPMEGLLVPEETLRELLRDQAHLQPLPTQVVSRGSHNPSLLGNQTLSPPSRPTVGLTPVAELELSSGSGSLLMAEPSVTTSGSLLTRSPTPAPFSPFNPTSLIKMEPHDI
Chain of ETV5 (P41161 whole entry): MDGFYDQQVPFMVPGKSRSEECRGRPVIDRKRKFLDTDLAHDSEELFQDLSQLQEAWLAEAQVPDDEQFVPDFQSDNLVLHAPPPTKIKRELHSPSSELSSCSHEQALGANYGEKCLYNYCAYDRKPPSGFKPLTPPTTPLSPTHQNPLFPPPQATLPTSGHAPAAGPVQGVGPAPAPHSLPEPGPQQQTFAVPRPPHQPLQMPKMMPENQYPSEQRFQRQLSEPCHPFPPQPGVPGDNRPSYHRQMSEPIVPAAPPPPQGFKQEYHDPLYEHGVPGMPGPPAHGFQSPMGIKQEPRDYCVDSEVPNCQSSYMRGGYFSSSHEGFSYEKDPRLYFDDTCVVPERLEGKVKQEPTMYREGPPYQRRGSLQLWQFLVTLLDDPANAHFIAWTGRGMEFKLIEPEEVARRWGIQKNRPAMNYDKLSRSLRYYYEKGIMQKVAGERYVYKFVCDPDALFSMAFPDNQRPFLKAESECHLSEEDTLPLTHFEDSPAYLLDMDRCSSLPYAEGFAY
Chain of ETV1 (P50549 whole entry): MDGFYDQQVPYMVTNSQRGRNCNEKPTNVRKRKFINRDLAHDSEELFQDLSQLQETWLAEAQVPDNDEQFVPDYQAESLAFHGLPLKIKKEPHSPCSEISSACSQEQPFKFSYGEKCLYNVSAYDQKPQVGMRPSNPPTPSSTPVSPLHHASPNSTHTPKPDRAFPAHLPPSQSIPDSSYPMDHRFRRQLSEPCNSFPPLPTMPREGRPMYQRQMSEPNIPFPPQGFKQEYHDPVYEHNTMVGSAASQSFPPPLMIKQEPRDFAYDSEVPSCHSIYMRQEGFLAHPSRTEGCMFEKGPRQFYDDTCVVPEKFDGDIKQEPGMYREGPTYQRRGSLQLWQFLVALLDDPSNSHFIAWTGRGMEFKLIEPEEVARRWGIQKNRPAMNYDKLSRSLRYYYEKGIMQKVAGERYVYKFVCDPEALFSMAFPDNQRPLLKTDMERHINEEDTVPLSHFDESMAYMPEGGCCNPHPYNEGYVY

Sequence | binding signal [1] | binding signal [2] | binding signal [3] | binding signal [4] | binding signal [5] | binding signal [6] | binding signal [7] | binding signal [8] | binding signal [9] | binding signal [10] | binding signal [11] | binding signal [12] | binding signal [13] | binding signal [14] | binding signal [15] | binding signal [16] | binding signal [17]
GCGTTT | 1.1 fold enrichment (6-mer frequency, TF over GST control) | 1.04 fold enrichment (6-mer frequency, TF over GST control) | 1.11 fold enrichment (6-mer frequency, TF over GST control) | 1.14 fold enrichment (6-mer frequency, TF over GST control) | 1.08 fold enrichment (6-mer frequency, TF over GST control) | 1.14 fold enrichment (6-mer frequency, TF over GST control) | 1.05 fold enrichment (6-mer frequency, TF over GST control) | 1.13 fold enrichment (6-mer frequency, TF over GST control) | 1.2 fold enrichment (6-mer frequency, TF over GST control) | 1.18 fold enrichment (6-mer frequency, TF over GST control) | 1.09 fold enrichment (6-mer frequency, TF over GST control) | 1.15 fold enrichment (6-mer frequency, TF over GST control) | 1.13 fold enrichment (6-mer frequency, TF over GST control) | 1.16 fold enrichment (6-mer frequency, TF over GST control) | 1.11 fold enrichment (6-mer frequency, TF over GST control) | 1.15 fold enrichment (6-mer frequency, TF over GST control) | –
CCGCGC | 1.12 fold enrichment (6-mer frequency, TF over GST control) | 1.16 fold enrichment (6-mer frequency, TF over GST control) | – | 1.2 fold enrichment (6-mer frequency, TF over GST control) | 1.18 fold enrichment (6-mer frequency, TF over GST control) | 1.05 fold enrichment (6-mer frequency, TF over GST control) | 1.14 fold enrichment (6-mer frequency, TF over GST control) | 1.24 fold enrichment (6-mer frequency, TF over GST control) | 1.24 fold enrichment (6-mer frequency, TF over GST control) | 1.11 fold enrichment (6-mer frequency, TF over GST control) | 1.21 fold enrichment (6-mer frequency, TF over GST control) | 1.41 fold enrichment (6-mer frequency, TF over GST control) | 1.07 fold enrichment (6-mer frequency, TF over GST control) | 1.35 fold enrichment (6-mer frequency, TF over GST control) | 1.29 fold enrichment (6-mer frequency, TF over GST control) | 1.01 fold enrichment (6-mer frequency, TF over GST control) | 1.06 fold enrichment (6-mer frequency, TF over GST control)
GTCACT | 1.1 fold enrichment (6-mer frequency, TF over GST control) | 1.07 fold enrichment (6-mer frequency, TF over GST control) | 1.08 fold enrichment (6-mer frequency, TF over GST control) | 1.13 fold enrichment (6-mer frequency, TF over GST control) | 1.1 fold enrichment (6-mer frequency, TF over GST control) | 1.15 fold enrichment (6-mer frequency, TF over GST control) | 1.19 fold enrichment (6-mer frequency, TF over GST control) | 1.21 fold enrichment (6-mer frequency, TF over GST control) | 1.06 fold enrichment (6-mer frequency, TF over GST control) | 1.18 fold enrichment (6-mer frequency, TF over GST control) | 1.14 fold enrichment (6-mer frequency, TF over GST control) | 1.01 fold enrichment (6-mer frequency, TF over GST control) | 1.09 fold enrichment (6-mer frequency, TF over GST control) | 1.07 fold enrichment (6-mer frequency, TF over GST control) | 1.14 fold enrichment (6-mer frequency, TF over GST control) | 1.26 fold enrichment (6-mer frequency, TF over GST control) | –

Source: PMC7862700, “An all-to-all approach to the identification of sequence-specific readers for epigenetic DNA modifications on cytosine”
